This is one part of a sample in which hits are shown more often than they occur.
Dicer inh = human Dicer pre-microRNA cleavage inhibition; Q9UPY3; cat-ELCCA pre-miR-21 Dicer processing, chemiluminescence; stronger effect = higher value; z-score at 25 µM; actives 6% (n = 47,000); in the data active = z-score above about 3, passing the limit was not always enough;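 also: higher signal means more uncleaved substrate so more Dicer inhibition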
Numbers stand for hits; . = inactive.

SMILES | Dicer inh
Nc1n[nH]c(=O)c2cc(-c3ccc(Cl)cc3)[nH]c(=O)c12 | .
C/C(=N\Nc1cc(Cl)ccc1Cl)c1csc(-c2ccccc2)n1 | .
CCCCOc1cccc(C2c3c(oc4ccccc4c3=O)C(=O)N2c2nccs2)c1 (configuration not stated) | .
CCOC(=O)c1c(C)oc2ccc(OCC(N)=O)cc12 | .
O=C1c2oc3ccccc3c(=O)c2C(c2cccc(OCc3ccccc3)c2)N1c1ccccn1 (configuration not stated) | .
O=C1CSC(=Nc2ccc(Cl)cc2)N1Cc1ccco1 | .
Cc1cc2n(n1)C(c1ccc(N(C)C)cc1)Nc1c(C)cccc1-2 (configuration not stated) | 6
O=S(=O)(O)c1cc(O)c2ccc3c(S(=O)(=O)O)cc(S(=O)(=O)O)c4ccc1c2c34 | .
Cc1oc(S(=O)(=O)N2CCOCC2)cc1-c1nc(-c2ccc(C(F)(F)F)cc2)no1 | .
CC(C)(C)c1ccc(-c2[nH]nc(NS(=O)(=O)c3ccccc3)c2Br)cc1 | .
O=C(O)CNc1n[nH]c(=O)[nH]c1=O | .
Cc1cc(C)nc(NCc2ccco2)n1 | .
c1ccc(-c2ccc(-c3cnc(-c4ccncc4)s3)cc2)cc1 | 3.1
COC(=O)C1=C(C)NC2=C(C(=O)CC(C)(C)C2)C1c1ccc(C)o1 (configuration not stated) | .
CC1=C(C(=O)OC(C)C)C(c2ccc(C)cc2)n2c(nc3ccccc32)N1 (configuration not stated) | .
COc1ccc(-c2cn3ccccc3n2)cc1Br | .
CCOC(=O)Cn1cnc2sc3c(c2c1=O)CCC(C)C3 (configuration not stated) | .
O=S(=O)(c1ccc(Cl)cc1)c1ccc(N=Cc2ccccc2O)cc1Cl | .
O=C(Nc1ccc(N2C(=O)c3cccnc3C2=O)cc1)c1ccco1 | .
C=CCNc1cc(C)nc2ncnn12 | .
O=c1sc2ccccc2c(N2CCN(c3ccccc3)CC2)c1[N+](=O)[O-] | .
Cc1cc(Oc2ccc(=O)n(C)n2)nc(SCC(N)=O)n1 | .
Cc1nc2c([nH]1)c(=O)n(C)c(=O)n2Cc1ccco1 | .
CCCc1cc(=O)[nH]c(SCC(=O)Nc2ccc(F)c(Cl)c2)n1 | 3.13
COc1ccc2c(c1)C(C)CC(C)(C)N2C(=O)CSc1ncccn1 (configuration not stated) | 4.2
SMILES | Dicer inh
O=C1Cc2ccccc2C(c2ccccc2)N1 (configuration not stated) | .
Cc1cccc(NC(=S)N2CC(C)OC(C)C2)c1 (configuration not stated) | .
C=CCOc1ccc(/C(O)=C2/C(=O)C(=O)N(CCCN(C)C)C23C(=O)N(C)c2ccccc23)cc1C (configuration not stated) | .
NS(=O)(=O)c1ccc(NC(=O)CCC(=O)O)cc1 | 3.44
COc1ccc(C2Nc3ccc(C(=O)c4ccccc4)cc3NC3=C2C(=O)CCC3)cc1OC (configuration not stated) | .
CCOC(=O)Nc1ccc(C(F)(F)F)cc1Cl | .
COc1ccc(/C=N/OC(=O)c2sc3nc(C(F)(F)F)nn3c2C)cc1 | .
Cc1ccc(Cc2c(C)nc(N3CCCC3)[nH]c2=O)cc1 | .
Nc1cc(=O)[nH]n1C1CCN(c2ccccc2)CC1 | 3.2
CC1(C)CC(=O)C2(CNC3=C(C2)C(=O)CC(C)(C)C3)C(=O)C1 | .
Clc1cc(NCc2ccc3c(c2)OCO3)ccc1N1CCOCC1 | 6.92
O=[N+]([O-])c1ccsc1Sc1ccc(C(F)(F)F)cn1 | .
CCOc1ccc(S(=O)(=O)N2CCSC2c2ccc(Br)cc2)cc1 (configuration not stated) | .
NS(=O)(=O)c1cc([N+](=O)[O-])c(Sc2ccc(Cl)cc2)s1 | .
OC(COc1ccc2oc3c(c2c1)CCCC3)CN1CCN(c2ccccc2)CC1 (configuration not stated) | 3.12
COC(=O)c1cc(/C=N/NC(=S)NC(C)(C)C)cn1C | .
C/C(N)=N/C(=S)Nc1ccc(Cl)cc1 | .
Cc1ccc(NC(=O)CCS(=O)(=O)Cc2ccccc2)c(Br)c1 | 4.53
O=C(NCc1cccs1)c1cc2n(n1)C(C(F)(F)F)CC(c1ccc(Cl)cc1)N2 (configuration not stated) | .
CC(C)n1cnc2cc(NCc3ccco3)ccc21 | .
CCOc1ccc(C2c3c(oc4ccccc4c3=O)C(=O)N2Cc2ccc3c(c2)OCO3)cc1OCC (configuration not stated) | .
CCNC(=O)c1cc([N+](=O)[O-])cc2c1-c1ccc([N+](=O)[O-])cc1C2=O | .
C=CCn1c2ccccc2c2nnc(SCC(=O)Nc3cc(C)on3)nc21 | .
